{
  "source": "PubChem BioAssay AID485364",
  "about": "(National Center for Advancing Translational Sciences (NCATS), 2010)",
  "note": "Screen size: about 360,000 compounds; about 11,000 (3.1%) were called active. Inconclusive results (about 4%) are left out. Calls come from the whole dose curve; as a rule, active = well fitted inhibition curve with a large enough effect; inconclusive = small, poorly fitted or top-dose-only effect; inactive = no such curve, though single readings can be large or run the other way. The full list was thinned out, with actives kept by preference. % is set by controls: 0 for no effect and ±100 for the full control effect; potency is the fitted concentration of half-maximal effect.",
  "data": [
    {"target": "Schistosoma mansoni thioredoxin glutathione reductase (TGR) (UniProt Q962Y6)", "assay": "qHTS Assay for the Inhibitors of Schistosoma Mansoni Peroxiredoxins; note: nearly all actives have a fitted effect of over 60% in size", "conditions": "purified TGR, DTNB reduction, TNB absorbance 405 nm; series mostly up to 114 µM; activity change, negative = inhibition: at the top concentration", "procedure,_shortened": "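Kinetic colorimetric format: TGR-catalysed, NADPH-driven DTNB reduction monitored via TNB absorbance. Enzyme dispensed at 20 nM; compound exposure 15 min at room temperature before reaction start.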", "values": [
      {"smiles": "O=S(=O)(c1ccc(C2CCCCC2)cc1)N1CCN(c2ccc(Cl)c(Cl)c2)CC1", "activity change, negative = inhibition": "0.0481% (inactive)"},
      {"smiles": "Cn1c(-c2ccc(F)cc2)cnc1SCC(=O)NCc1ccco1", "Potency": "31.6 µM (active)"},
      {"smiles": "Cc1ccc(N(C)C(=O)C2CCN(S(=O)(=O)c3ccc4c(c3)CCCN4C(=O)C3CCC3)CC2)cc1", "activity change, negative = inhibition": "-0.86% (inactive)"},
      {"smiles": "COc1ccc(N2CCN(S(=O)(=O)CCNC(=O)C(c3ccccc3)c3ccccc3)CC2)cc1", "activity change, negative = inhibition": "0.85% (inactive)"},
      {"smiles": "CCOc1ccc(C(C)NC(=O)CN2C(=O)NC3(CCCCC3)C2=O)cc1OCC", "note": "(centres undefined)", "activity change, negative = inhibition": "1.76% (inactive)"},
      {"smiles": "O=C(CN1C(=O)COc2ccc(S(=O)(=O)N3CCOCC3)cc21)N1CCN(c2cccc(Cl)c2)CC1", "activity change, negative = inhibition": "0.662% (inactive)"},
      {"smiles": "CCN(CC)c1ccc(NC(=O)CN2C(=O)c3cccnc3Oc3ccc(Cl)cc32)c(C)c1", "activity change, negative = inhibition": "3.43% (inactive)"},
      {"smiles": "CSc1ccccc1NC(=O)CCS(=O)(=O)c1nc(-c2cccs2)cc(C(F)(F)F)n1", "Potency": "12.6 µM (active)"},
      {"smiles": "Cc1ccc(-c2cn3c(n2)sc2cc(C(=O)NCc4cccs4)ccc23)c(C)c1", "activity change, negative = inhibition": "6.11% (inactive)"},
      {"smiles": "Cc1ccc(Sc2cc(C(=O)c3ccccc3C(=O)O)ccc2[N+](=O)[O-])cc1", "activity change, negative = inhibition": "-7.05% (inactive)"},
      {"smiles": "O=C(C1CC1)N1CCc2cc(Br)cc(S(=O)(=O)N3CCN(c4ccccc4F)CC3)c21", "activity change, negative = inhibition": "2.49% (inactive)"},
      {"smiles": "CCOc1ccc(-c2nc(C)sc2CC(=O)O)cc1", "activity change, negative = inhibition": "-9.36% (inactive)"},
      {"smiles": "COc1cc(-n2c(C)nc3cc(C(=O)NCc4ccco4)ccc32)cc(OC)c1OC", "activity change, negative = inhibition": "0.602% (inactive)"},
      {"smiles": "CC(=O)N1CCN(CC(C)(C)NS(=O)(=O)c2ccc(C)cc2)CC1", "activity change, negative = inhibition": "-16.5% (inactive)"},
      {"smiles": "CCOc1ccc(C(C)=O)cc1COC(=O)CNC(=O)c1cccs1", "Potency": "11.2 µM (active)"},
      {"smiles": "COc1ccc(Cl)cc1C(=O)NNC(=S)NC(=O)/C=C/c1ccco1", "activity change, negative = inhibition": "-28.9% (inactive)"},
      {"smiles": "Cc1ccc(N(CC(=O)NCc2ccc(Cl)cc2)S(=O)(=O)N(C)C)cc1", "activity change, negative = inhibition": "6.61% (inactive)"},
      {"smiles": "Cc1ccc(Nc2nc3ccccc3nc2-n2nc(C)cc2C)c(Cl)c1", "activity change, negative = inhibition": "1.74% (inactive)"},
      {"smiles": "O=C(CSc1ncc(S(=O)(=O)c2ccc(Br)cc2)c(=O)[nH]1)Nc1ccc2c(c1)OCCO2", "activity change, negative = inhibition": "-3.16% (inactive)"},
      {"smiles": "COc1ccc(Br)c2c1C(=O)CC2", "Potency": "35.5 µM (active)"},
      {"smiles": "CCc1ccc(NC(=O)N2CCN(C(=O)c3nsc4ccccc34)CC2)cc1", "activity change, negative = inhibition": "-5.7% (inactive)"},
      {"smiles": "COc1cc2nc(SCC(=O)Nc3ccccc3F)n3nc(-c4ccccc4)nc3c2cc1OC", "activity change, negative = inhibition": "-0.478% (inactive)"},
      {"smiles": "COc1ccc2c(c1)Cc1sc(NC(=O)c3ccccc3Br)nc1-2", "activity change, negative = inhibition": "-24.5% (inactive)"},
      {"smiles": "COc1cccc(/C=C2\\SC(=N)N(c3ccc(F)cc3)C2=O)c1", "activity change, negative = inhibition": "3.46% (inactive)"},
      {"smiles": "Cc1ccccc1-c1nc2cc(NC(=O)c3cccc(OCCC(C)C)c3)ccc2o1", "activity change, negative = inhibition": "8.98% (inactive)"},
      {"smiles": "CCOC(=O)c1ccc(COC(=O)c2cc(=O)[nH]c3ccccc23)o1", "activity change, negative = inhibition": "-15.9% (inactive)"},
      {"smiles": "C=CCn1c(SCC(=O)NCC2CCCO2)nc2sc(C)c(C)c2c1=O", "note": "(centres undefined)", "activity change, negative = inhibition": "4.37% (inactive)"},
      {"smiles": "Cc1nnc(SCC(N)=O)n1CC1CCCO1", "note": "(centres undefined)", "activity change, negative = inhibition": "2.09% (inactive)"},
      {"smiles": "COc1ccc(C(=O)c2c3ccc([N+](=O)[O-])cc3[n+]([O-])n2CCCN)cc1", "Potency": "25.1 µM (active)"},
      {"smiles": "COc1ccc(/C=C(/NC(=O)c2ccco2)C(=O)Nc2ccc(C(C)=O)cc2)cc1", "activity change, negative = inhibition": "-6.99% (inactive)"},
      {"smiles": "Cc1cccc(C(C)C)c1NC(=O)C(NS(=O)(=O)c1cccc2nsnc12)c1ccccc1", "note": "(centres undefined)", "activity change, negative = inhibition": "2.93% (inactive)"},
      {"smiles": "COc1cc(C(=O)Nc2ccc(-n3c(C)nc4ccccc4c3=O)cc2)cc(OC)c1OC", "activity change, negative = inhibition": "-1.35% (inactive)"},
      {"smiles": "C/C(=N/Nc1nc(-c2ccccc2)c(CC(=O)O)s1)c1ccccc1", "Potency": "0.316 µM (active)"},
      {"smiles": "CCc1ccc(NC(=O)c2cc(S(=O)(=O)NC3CCCCCC3)ccc2F)cc1", "activity change, negative = inhibition": "3.87% (inactive)"},
      {"smiles": "O=C1CCCCC1C(=O)c1ccccc1", "note": "(centres undefined)", "activity change, negative = inhibition": "-13.6% (inactive)"},
      {"smiles": "CN(c1ccccc1)S(=O)(=O)c1ccc(Cl)c(C(=O)OCC(N)=O)c1", "activity change, negative = inhibition": "6.88% (inactive)"},
      {"smiles": "CCOC(=O)c1cnc(COc2ccccc2Cl)[nH]c1=O", "activity change, negative = inhibition": "9.04% (inactive)"},
      {"smiles": "O=C(O)c1ccc(CSc2nc3cccnc3n2Cc2cccc(F)c2)cc1", "activity change, negative = inhibition": "9.94% (inactive)"},
      {"smiles": "COc1ccccc1CNC(=O)c1ccc(-n2c(C)cc3c2CCCC3)cc1", "activity change, negative = inhibition": "-25.8% (inactive)"},
      {"smiles": "Cc1ccc(C(=O)Cc2nnc(C)s2)cc1", "Potency": "10 µM (active)"},
      {"smiles": "O=C(NNC(=O)c1ccco1)Nc1ccccc1", "activity change, negative = inhibition": "4.12% (inactive)"},
      {"smiles": "O=C(/C=C/c1ccco1)NC(=S)Nc1ccccc1Br", "Potency": "35.5 µM (active)"},
      {"smiles": "COc1ccc(CNC(=O)c2cc3c(=O)[nH]c4ccccc4c3s2)cc1", "activity change, negative = inhibition": "-3.05% (inactive)"},
      {"smiles": "Cc1oc2ccc(O)c(CN3CCC(C)CC3)c2c1C(=O)Nc1ccccc1", "activity change, negative = inhibition": "6.52% (inactive)"},
      {"smiles": "Cc1nnc(NCc2ccccc2)c2c1nnn2Cc1ccc(F)cc1", "activity change, negative = inhibition": "5.94% (inactive)"},
      {"smiles": "CC(C)(C)C1C/C(=C/c2ccco2)C(=O)/C(=C/c2ccco2)C1", "note": "(centres undefined)", "Potency": "39.8 µM (active)"},
      {"smiles": "CC(=O)Nc1ccc(NC(=O)CCCNC(=O)c2ccc(Cl)cc2)cc1", "activity change, negative = inhibition": "-3.03% (inactive)"},
      {"smiles": "COc1ccc(NC(=S)Nc2ccccc2Cl)cn1", "Potency": "20 µM (active)"},
      {"smiles": "CCCCCn1c(=O)[nH]c2cc(C(=O)Nc3cc(C)cc(C)c3)ccc2c1=O", "activity change, negative = inhibition": "0.323% (inactive)"}
    ]}
  ]
}
